Sampled rows, rich in hits. Any-hit rate of the full collection: about 1.2%.
Casp6 inh: human caspase-6 inhibitors, primary screen, biochemical, VEID-R110 fluorescence, single point, set 2 | P55212 | purified caspase-6, Z-VEID-R110 cleavage fluorescence | inhibition, % at 12.5 µM | hit rate 0.53% among 350,000;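 active = mean inhibition across replicates at least about 35%, with every replicate also reaching that limit, limit read from the data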;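 note: 0% = median of neutral control wells and 100% = no fluorescence left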
Target sequence (P55212 24-179 limits assumed): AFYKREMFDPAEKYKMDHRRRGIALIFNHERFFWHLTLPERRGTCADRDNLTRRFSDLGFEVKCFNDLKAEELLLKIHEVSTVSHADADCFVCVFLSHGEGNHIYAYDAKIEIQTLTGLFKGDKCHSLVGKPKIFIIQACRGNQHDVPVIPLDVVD
Target sequence (P55212 194-293 limits assumed): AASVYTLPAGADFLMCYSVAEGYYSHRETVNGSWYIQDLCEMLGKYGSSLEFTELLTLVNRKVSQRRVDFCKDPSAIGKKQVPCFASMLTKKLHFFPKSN
RAD52 inh: RAD52 DNA annealing inhibitors, primary screen, biochemical, FRET, single point, set 2; DNA repair protein RAD52 homolog (Homo sapiens), P43351; recombinant RAD52 DNA annealing, FRET fluorescence; inhibition, % at 18.7 µM; hit rate 0.46% among 360,000; AID 651710, 2012;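 active = every replicate showing at least 50% inhibition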
RAD54 inh: inhibitors of human RAD54 branch migration, primary screen, biochemical, fluorescence, single point; DNA repair and recombination protein RAD54-like (Homo sapiens), Q92698; hit rate 0.14% among 360,000; RAD54 Holliday junction branch migration, FAM/BHQ fluorescence; inhibition, % at 10.4 µM;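 active = mean normalized replicate activity at least 40 and at least half of replicates scoring 40 or more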;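 note: 0% = median of neutral control wells and 100% = median of positive control wells; inhibitors cause a drop in the FAM fluorescence signal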
NSD2 inh: NSD2 histone methyltransferase inhibitors, primary screen, biochemical, AlphaScreen, single concentration, set 2 | hit rate 0.54% among 310,000 | NSD2 peptide methylation, 120 min | inhibition, % at 12.5 µM | Histone-lysine N-methyltransferase NSD2 (Homo sapiens), O96028 | AID 743445, 2014; in the data active = inhibition above about 50%
Glyco luc inh: increase of ERlucT glycosylation luciferase signal, primary screen, N-linked glycosylation inhibitor project, D54 ERlucT cells, luminescence, set 2. D54 ERlucT glycosylation luciferase reporter, 24 h; percent of 100 nM tunicamycin response. reporter increase, % at 12.5 µM. hit rate 0.23% among 360,000. AID 588692, 2011;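 active = mean luciferase reporter signal, scaled so untreated is 0 and the glycosylation-blocking control 100, at or above a set limit in every replicate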;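 note: luciferase carries N-glycosylation sites so blocking glycosylation raises the light; 0% = median of neutral control wells and 100% = median of 100 nM tunicamycin wells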
* marks the source's active call; other numbers are inactive results; i = inactive; · = no result shown.

SMILES	Casp6 inh	RAD52 inh	RAD54 inh	NSD2 inh	Glyco luc inh
CN1CCCC1CCNc1ccc2oc3ccccc3c(=O)c2c1 (stereo not given)	-6	28	·	·	·
COc1ccc2c(C)nc(Nc3nc(-c4ccccc4)cc(=O)[nH]3)nc2c1	2	-16	-1	·	94*
COc1cc2c(cc1OC)-c1cc(Nc3ccc(C(=O)O)cc3)nc(=O)n1CC2	41*	-69	-14	2	0
COc1cc(CNC(C)c2ccccc2)c(Br)cc1OCC(N)=O (stereo not given)	80*	-3	-1	0	1
CCC(=O)N(C)C[C@H]1Oc2cc(C#CC3(O)CCCC3)ccc2S(=O)(=O)N([C@@H](C)CO)C[C@H]1C	-1	-10	3	·	·
Cc1ccc(C2=NOC(=O)/C2=C\c2ccc(C)o2)cc1	41*	-107	-2	22	5
CC1=CN2C(=N)/C(=C/c3ccc([N+](=O)[O-])o3)C(=O)N=C2S1	37*	i	·	5	2
O=C(O)CN1C(=O)/C(=C\C(Br)=C\c2ccccc2)SC1=S	19	-131	-4	55*	0
COC(=O)c1cnn(-c2ccc(F)cc2F)c1/C=N/NC(=S)Nc1ccc(Cl)cc1	·	·	·	1	·
C=CCOc1ccc(C(c2c(C(=O)O)[nH]c3ccccc23)c2c(C(=O)O)[nH]c3ccccc23)cc1	48*	-11	8	32	1
COc1ccc(/C=N/N2C(C)CCCC2C)cc1O (stereo not given)	-2	-11	-6	-2	1
CCC(=O)N1[C@H](CO)[C@@H](c2ccc(-c3ccc(F)cc3)cc2)[C@@H]1CNC(C)=O	·	·	-5	·	·
Oc1ccc(NCc2cccc(OCc3ccccc3)c2)cc1	5	-7	-4	13	10
Cc1onc(-c2ccccc2)c1C(=O)N(Cc1ccco1)Cc1cccs1	47*	-14	·	0	-4
O=C(Nc1nc(-c2ccco2)c(-c2ccco2)s1)c1c(F)cccc1Cl	75*	-14	8	5	-1
CC1=CC(=O)c2ccccc2C1=O	4	-8	-8	·	3
COc1ccccc1NC(=O)Cn1nnc(C(=O)NCc2cccs2)c1N	-2	-8	3	·	28*
CCN1CCN(c2cc(C)c3cc(NC(=O)c4ccncc4)ccc3n2)CC1	-2	-35	0	·	-3
COc1cccc(-c2ccc3c(c2)[C@@H]2[C@@H](CCN2C(=O)Nc2ccccc2OC)[C@@H](CO)N3C)c1	-2	60*	16	·	·
Cc1ccc2c(c1)C(=O)N1[C@H]3c4cc(Br)ccc4OC[C@@H]3[C@H](c3ccccc3)[C@]1(C)C(=O)N2	-2	-34	-12	·	27*
O=Cc1cccn1-c1cccc([N+](=O)[O-])c1	2	-5	-14	-4	0
O=C(O)c1cc(O)c2c(c1)C(=O)c1cccc(O)c1C2=O	40*	-234	-1	·	4
C[C@@H]1CCCCO[C@H](CN(C)C(=O)CCC(F)(F)F)[C@@H](C)CN([C@@H](C)CO)C(=O)c2cc(NS(C)(=O)=O)ccc2O1	0	11	-12	·	·
CC(C)C#Cc1cnc2c(c1)C(=O)N([C@H](C)CO)C[C@H](C)[C@H](CN(C)C(=O)c1cccnc1)O2	2	3	12	·	·
Cc1cc2nc3s/c(=C/c4ccc(-c5ccccc5C(=O)O)o4)c(=O)n3c2cc1C	36*	-70	-16	23	2
SMILES	Casp6 inh	RAD52 inh	RAD54 inh	NSD2 inh	Glyco luc inh
O=c1cc(-c2ccccc2)oc2ccc(O)cc12	-2	-6	16	7	3
CC(C)NC(=O)N(C)C[C@H]1Oc2ccc(NC(=O)Nc3cccc4ccccc34)cc2C(=O)N([C@H](C)CO)C[C@@H]1C	1	-11	-5	·	·
CCNC(=O)C[C@H]1CC[C@@H]2[C@@H](COc3ccc(NC(=O)Nc4ccc(F)cc4)cc3C(=O)N2C)O1	1	-10	12	·	·
COc1ccc2c3c(n(C)c2c1)[C@@H](CO)N(C(=O)CN(C)C)CC31CCN(S(C)(=O)=O)CC1	1	7	·	·	·
CC1CCCCC1NC(=O)COC(=O)c1c2c(nc3ccccc13)/C(=C\c1ccco1)CC2 (stereo not given)	3	-7	-2	·	2
COC(=O)Cc1cc(=O)n(-c2nc3ccccc3[nH]2)[nH]1	44*	-19	·	20	0
COc1ccc2c3c([nH]c2c1)[C@H](CO)N(C(=O)c1cccnc1)CC31CCN(C(=O)CN(C)C)CC1	3	4	·	·	·
Nc1scc2c(C(=O)N/N=C/c3ccc(Cl)cc3)nn(-c3ccccc3)c(=O)c12	·	·	0	73*	2
CNC[C@@H]1Oc2cc(C#Cc3ccc(OC)cc3)ccc2S(=O)(=O)N([C@H](C)CO)C[C@H]1C	1	47	-5	·	·
COc1ccc(/C=C2\SC(=S)NC2=O)cc1OS(=O)(=O)c1ccc(NC(C)=O)cc1	40*	-59	·	17	1
OC1CCCN(Cc2ccc3ccc4cccc5ccc2c3c45)C1 (stereo not given)	·	·	91*	-2	57*
O=C(O)CCCCCNC(=O)/C=C/c1ccco1	8	-4	-8	-3	2
CN1C(=O)c2cccc3c(S(=O)(=O)Nc4ccccn4)ccc1c23	·	·	·	-1	41*
CN(C)C(=O)C[C@H]1C[C@H]2c3cc(NC(=O)c4ccc5c(c4)OCO5)ccc3O[C@H]2[C@@H](CO)O1	1	-10	-4	·	·
CO[C@@H]1CN(C)C(=O)c2ccc(NC(=O)Nc3ccccc3F)cc2OC[C@@H](C)N(C(C)=O)C[C@H]1C	0	-5	·	·	·
O=C(/C=C/c1ccco1)Nc1sc2c(c1C(=O)O)CCC2	61*	-19	·	11	4
COC(=O)c1ccc(OC(=O)/C=C/c2ccco2)cc1	36*	-13	-13	5	0
COc1cccc(-n2c(C)cc(/C=C3/C(=N)N4C(=NC3=O)SN=C4S(C)(=O)=O)c2C)c1	43*	-168	-63	9	6
COc1ccc(C(=O)Nc2c(F)c(F)c(F)c(F)c2F)cc1OC	3	-16	·	·	·
COc1cc2nc(NCC3CCCO3)n3nc(-c4cccnc4)nc3c2cc1OC (stereo not given)	·	·	29	0	0

High-throughput results deposited in PubChem by Broad Institute.
